16 compounds from PubChem BioAssay (NCATS) can be followed below.

Inconclusive results are not listed. Calls of active or inactive are those of the source. Unless noted, calls come from the whole dose curve; as a rule, active = well fitted curve in the direction sought with a large enough effect; inconclusive = small, poorly fitted or top-dose-only effect, or another doubt; inactive = no such curve, though single readings can be large; an effect the other way counts as inactive or inconclusive.

For assay [1], the target named is Calcium and integrin-binding protein 1 (Homo sapiens) (UniProt Q99828). As to the kind of experiment: Primary qHTS for Identification of Calcium Integrin Binding Protein 1 (CIB1) Competitor (AID 1508620).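 Note: GST tagged CIB1 binding a fluorescein labelled alphaIIb integrin peptide tracer; top concentration of the series differs between compounds.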 An outline of the steps:
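Fluorescence polarization competition: CIB1-GST (1 uM final) preincubated with compound 15 min at room temperature, then FITC-labeled alphaIIb peptide (100 nM final) added for another 15 min. Polarization read at Ex 480/Em 540.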
In general terms: In qHTS, concentration-response curves come from the screen itself.

Assay [2] is described as follows: Primary qHTS for small molecule stabilizers of the endoplasmic reticulum resident proteome: Secreted ER Calcium Modulated Protein (SERCaMP) assay (AID 1508630). The method, boiled down:
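GLuc-SERCaMP-expressing SH-SY5Y cells, pretreated 16 h with compound, are challenged with thapsigargin to empty ER calcium stores; after 4 h, coelenterazine is added directly to the medium and luminescence is imaged.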

The nature of assay [3]: A High-Content qHTS Against Drug Library for the Identification of Small Molecules that Inhibit DYT1 Early Onset Primary Dystonia-Associated Cell Pathology (AID 1645839; calls by dose curve). An outline of the steps: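 Readout: %pathology, the punctate EGFP-TorsinA distribution from imaging, as the primary channel and cell count as the toxicity counterscreen. HEK293 Flp-In cells expressing delE TorsinA were induced with tetracycline and treated with compound for 48 h.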

The target of assay [4] is Cytochrome P450 2D6 (Homo sapiens) (UniProt P10635). The assay can be described thus: Cytochrome P450 family 2 subfamily D member 6 (CYP2D6) small molecule antagonists: luciferase biochemical (cell-free) qHTS assay (AID 1645840; active = well fitted curve in the direction sought with a large enough effect in the repeat runs; an effect the other way counts as inactive or inconclusive; note: nearly all actives have a fitted effect of over 55% in size; note: potency is the fitted concentration of half-maximal effect). An outline of the steps: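 P450-Glo luminescent screen: recombinant CYP2D6 enzyme–proluciferin substrate mix preincubated with compound 10 min at room temperature, then NADPH regeneration added for 1 h at room temperature. Detection reagent added for 20 min; luciferin light read as relative luminescence units.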

Assay [5] addresses Cytochrome P450 2C9 (Homo sapiens) (UniProt P11712). The assay can be described thus: Cytochrome P450 family 2 subfamily C member 9 (CYP2C9) small molecule antagonists: luciferase biochemical (cell-free) qHTS assay (AID 1645842; active = well fitted curve in the direction sought with a large enough effect in the repeat runs; an effect the other way counts as inactive or inconclusive; note: nearly all actives have a fitted effect of over 55% in size; note: potency is the fitted concentration of half-maximal effect). An outline of the steps:
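Luminescence, after 20 min with luciferin detection reagent, reflected CYP2C9 turnover during a 1 h NADPH-driven reaction at 37C. Enzyme-substrate mix contained 0.4% bovine serum albumin and was preincubated with compound 10 min at room temperature.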

Assay [6] is described as follows: Primary qHTS for inhibitors of nuclear receptor binding SET domain protein 2 (NSD2) in an isogenic RCH-ACV NSD2 p.E1099K mutant (9B) (AID 1645876). Note: nearly all actives have a fitted effect of over 70% in size. Note: potency is the fitted concentration of half-maximal effect.
A short description of assay [7]: Cytotoxicity counterscreen for inhibitors of SARS-CoV-2 cell entry (AID 1645845; calls by dose curve; note: nearly all actives have a fitted effect of over 50% in size). An outline of the steps: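 Expi293F/hACE2 cells seeded overnight; cpd pin-transferred in DMSO, 1 h preincubation, + media, 48 h 37 C 5% CO2; ATPLite 1step luminescence; normalized to cells and no cells.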
The nature of assay [8]: Primary qHTS for inhibitors of nuclear receptor binding SET domain protein 2 (NSD2) in an RCH-ACV wild type WT cells (2C) (AID 1645877). Note: nearly all actives have a fitted effect of over 70% in size. Note: potency is the fitted concentration of half-maximal effect.
In assay [9] the target is Rap guanine nucleotide exchange factor 3 (Homo sapiens) (UniProt O95398). As to the kind of experiment: Confirmatory qHTS for antagonist of cAMP-regulated guanine nucleotide exchange factor 3 (EPAC1) (AID 1645880). Note: nearly all actives have a fitted effect of over 55% in size. The method, boiled down:
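Nucleotide exchange uses 100 nM EPAC1, 250 nM RAP1B-BODIPY-GDP and 50 uM GDP, with compounds in a concentration-titration series. After 5 min at room temperature, fluorescence (480 nm ex/540 nm em) is read every 5 min for 30 min. Data are normalized to control ATA and DMSO.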

For assay [10] the target is unchanged. As to the kind of experiment: Confirmatory qHTS for agonist of cAMP-regulated guanine nucleotide exchange factor 3 (EPAC1) (AID 1645881).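 Note: EPAC1 catalysed release of BODIPY-GDP from Rap1B seen as fluorescence loss; nearly all actives have a fitted effect of over 75% in size.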
Assay [11] addresses Rap guanine nucleotide exchange factor 4 (Homo sapiens) (UniProt Q8WZA2). As to the kind of experiment: Confirmatory qHTS for agonist of cAMP-regulated guanine nucleotide exchange factor 4 (EPAC2) (AID 1645884).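 Note: nucleotide exchange releases bodipy-GDP from Rap1 and this lowers its fluorescence; nearly all actives have a fitted effect of over 65% in size.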
Assay [12] in a line: Primary qHTS to identify inhibitors of SARS-CoV-2 cell entry (AID 1645846; calls by dose curve; note: nearly all actives have a fitted effect of over 45% in size). The note with it: activity change, negative = inhibition: at 57.1 µM (top of the series) unless noted. The method, boiled down: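 Entry measured by luciferase signal 48 h after adding SARS-CoV-2-S pseudotyped MLV particles to HEK293-ACE2 cells preincubated 1 h with compounds. Normalisation: bald particles and spike particles.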

Chain of Cytochrome P450 2D6 (Homo sapiens) (P10635 whole entry, looked up): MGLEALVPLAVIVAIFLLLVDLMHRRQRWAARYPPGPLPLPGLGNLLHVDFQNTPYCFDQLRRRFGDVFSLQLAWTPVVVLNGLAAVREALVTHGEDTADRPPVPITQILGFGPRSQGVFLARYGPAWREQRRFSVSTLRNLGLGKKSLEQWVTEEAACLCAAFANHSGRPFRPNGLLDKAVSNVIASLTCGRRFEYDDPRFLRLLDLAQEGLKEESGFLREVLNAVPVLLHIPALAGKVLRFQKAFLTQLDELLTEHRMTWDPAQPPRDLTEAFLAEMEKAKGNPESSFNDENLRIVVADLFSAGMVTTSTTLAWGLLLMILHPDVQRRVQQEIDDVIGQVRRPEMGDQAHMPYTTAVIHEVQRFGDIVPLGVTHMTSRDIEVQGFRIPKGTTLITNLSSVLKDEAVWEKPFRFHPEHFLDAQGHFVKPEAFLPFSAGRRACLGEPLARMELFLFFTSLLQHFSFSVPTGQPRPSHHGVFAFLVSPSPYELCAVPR
Chain of Calcium and integrin-binding protein 1 (Homo sapiens) (Q99828 whole entry, looked up): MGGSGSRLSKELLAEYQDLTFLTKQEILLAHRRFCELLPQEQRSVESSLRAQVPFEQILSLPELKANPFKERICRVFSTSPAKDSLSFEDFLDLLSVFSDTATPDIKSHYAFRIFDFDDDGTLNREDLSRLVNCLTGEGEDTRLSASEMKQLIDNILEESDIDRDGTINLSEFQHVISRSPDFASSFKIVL
Chain of Cytochrome P450 2C9 (Homo sapiens) (P11712 whole entry, looked up): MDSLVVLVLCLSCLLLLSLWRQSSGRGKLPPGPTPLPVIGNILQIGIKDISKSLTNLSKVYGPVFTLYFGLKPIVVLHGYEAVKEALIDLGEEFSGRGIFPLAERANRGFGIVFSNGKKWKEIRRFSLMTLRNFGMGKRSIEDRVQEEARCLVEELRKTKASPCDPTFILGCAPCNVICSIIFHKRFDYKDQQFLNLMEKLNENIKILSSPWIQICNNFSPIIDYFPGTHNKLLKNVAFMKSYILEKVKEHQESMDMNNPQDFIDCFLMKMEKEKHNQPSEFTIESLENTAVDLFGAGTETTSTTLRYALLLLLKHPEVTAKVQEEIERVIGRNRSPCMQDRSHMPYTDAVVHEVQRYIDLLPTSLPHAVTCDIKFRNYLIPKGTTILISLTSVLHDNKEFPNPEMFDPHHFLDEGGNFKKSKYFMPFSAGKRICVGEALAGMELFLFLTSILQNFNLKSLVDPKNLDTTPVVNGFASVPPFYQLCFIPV
Chain of Rap guanine nucleotide exchange factor 3 (Homo sapiens) (O95398 whole entry, looked up): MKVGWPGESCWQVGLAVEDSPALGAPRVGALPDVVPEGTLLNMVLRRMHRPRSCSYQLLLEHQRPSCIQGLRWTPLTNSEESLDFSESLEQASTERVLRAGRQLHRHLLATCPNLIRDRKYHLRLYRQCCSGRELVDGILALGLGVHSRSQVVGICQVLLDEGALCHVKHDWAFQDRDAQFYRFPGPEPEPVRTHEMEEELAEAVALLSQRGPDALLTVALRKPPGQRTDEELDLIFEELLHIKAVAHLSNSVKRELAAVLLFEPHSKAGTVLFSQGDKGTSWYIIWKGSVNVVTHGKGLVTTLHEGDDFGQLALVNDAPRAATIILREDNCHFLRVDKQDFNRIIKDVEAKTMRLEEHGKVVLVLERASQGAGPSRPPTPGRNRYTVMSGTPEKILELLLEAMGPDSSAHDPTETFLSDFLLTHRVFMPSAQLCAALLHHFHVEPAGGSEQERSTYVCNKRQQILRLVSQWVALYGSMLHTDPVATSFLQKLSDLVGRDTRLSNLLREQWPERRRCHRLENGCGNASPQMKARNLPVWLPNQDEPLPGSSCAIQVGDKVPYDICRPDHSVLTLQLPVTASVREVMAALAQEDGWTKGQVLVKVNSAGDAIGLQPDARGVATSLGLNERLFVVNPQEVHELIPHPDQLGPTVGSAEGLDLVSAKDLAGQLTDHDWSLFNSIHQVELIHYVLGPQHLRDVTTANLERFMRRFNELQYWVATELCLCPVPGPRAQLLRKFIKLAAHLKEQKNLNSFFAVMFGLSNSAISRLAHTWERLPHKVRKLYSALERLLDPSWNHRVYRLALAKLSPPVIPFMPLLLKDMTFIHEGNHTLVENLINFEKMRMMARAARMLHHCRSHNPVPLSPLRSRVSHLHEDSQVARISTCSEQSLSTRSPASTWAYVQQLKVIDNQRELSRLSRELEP
Chain of Rap guanine nucleotide exchange factor 4 (Homo sapiens) (Q8WZA2 whole entry, looked up): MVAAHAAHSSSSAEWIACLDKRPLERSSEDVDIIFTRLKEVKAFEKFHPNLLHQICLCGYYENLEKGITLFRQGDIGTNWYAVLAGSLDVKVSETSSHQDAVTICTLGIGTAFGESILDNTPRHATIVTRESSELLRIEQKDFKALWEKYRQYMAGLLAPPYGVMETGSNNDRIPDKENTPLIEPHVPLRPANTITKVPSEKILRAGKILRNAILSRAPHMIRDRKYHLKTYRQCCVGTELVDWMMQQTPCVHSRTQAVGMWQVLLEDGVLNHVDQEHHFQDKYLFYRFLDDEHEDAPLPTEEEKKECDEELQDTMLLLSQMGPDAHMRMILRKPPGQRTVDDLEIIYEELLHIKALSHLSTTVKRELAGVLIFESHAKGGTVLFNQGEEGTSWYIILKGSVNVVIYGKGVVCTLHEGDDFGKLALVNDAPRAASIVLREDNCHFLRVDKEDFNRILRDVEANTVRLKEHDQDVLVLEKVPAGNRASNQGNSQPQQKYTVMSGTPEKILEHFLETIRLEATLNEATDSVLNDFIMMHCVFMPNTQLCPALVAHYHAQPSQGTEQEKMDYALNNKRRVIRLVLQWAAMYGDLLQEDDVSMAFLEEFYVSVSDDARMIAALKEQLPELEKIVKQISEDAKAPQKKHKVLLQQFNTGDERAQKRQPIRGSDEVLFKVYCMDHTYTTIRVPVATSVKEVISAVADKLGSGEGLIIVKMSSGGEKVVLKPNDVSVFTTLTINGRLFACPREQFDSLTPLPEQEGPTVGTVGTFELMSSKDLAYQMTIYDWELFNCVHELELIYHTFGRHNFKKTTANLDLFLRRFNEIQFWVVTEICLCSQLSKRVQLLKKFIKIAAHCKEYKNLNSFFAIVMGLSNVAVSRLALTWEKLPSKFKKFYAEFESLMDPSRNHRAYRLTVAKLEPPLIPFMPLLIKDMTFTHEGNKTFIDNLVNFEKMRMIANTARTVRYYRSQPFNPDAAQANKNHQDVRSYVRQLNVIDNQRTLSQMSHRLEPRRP

For the compound `CCN[C@H](C)Cc1cccc(C(F)(F)F)c1`, the Potency result in assay [1], in assay [2], in assay [5] and in assay [6] was “inactive” in each case. In addition, the call in assay [3] was inactive. Moreover, the Potency in [4] is 3.16 µM (active).

Turning to `C[C@](O)(CS(=O)(=O)c1ccc(F)cc1)C(=O)Nc1ccc(C#N)c(C(F)(F)F)c1`, the Potency entry in [1], in assay [2] and in assay [7] was “inactive” each time.

In the case of `C[C@]12CCC(=O)C=C1CC[C@@H]1[C@H]3CC[C@](C)(O)[C@@]3(C)CC[C@@H]12`, the Potency result in assay [1] and in assay [2] was “inactive” each time. In addition, the call in [3] was inactive. For the same compound, the Potency in assay [4] is 43.5 µM (active); in assay [5], 42.6 µM (active); in [6] it was 34.7 µM (active); in [8], 21.9 µM (active).

On to `O=C1c2ccccc2C(=O)C1C(=O)C(c1ccccc1)c1ccccc1`, for which the Potency result in assay [1] and in [2] was “inactive” in each case. Also, the compound was classed as inactive in [3], in [9], in assay [10] and in [11]. Besides, the Potency in assay [4] was 19.2 µM (active); in [5], 0.384 µM (active).

Consider `C[C@]12CC[C@H]3[C@@H](CCC4=CC(=O)CC[C@@H]43)[C@@H]1CC[C@@H]2OC(=O)CCc1ccco1`, for which the Potency result in assay [1], in assay [2], in assay [7] and in assay [12] was “inactive” each time. Further, the call in assay [3] was inactive. Moreover, the Potency in assay [5] was 15.5 µM (active); in [6], 23.7 µM (active).

Regarding `CCCCCCCCCC(=O)O[C@H]1CC[C@H]2[C@@H]3CCC4=CC(=O)CC[C@@H]4[C@H]3CC[C@]12C`, the Potency entry in assay [1], in assay [2], in [6] and in assay [8] was “inactive” throughout. The compound was classed as inactive in [3]. In [5], the Potency is 12.3 µM (active).

For `NC1=NC(=O)C(c2ccccc2)O1` (stereo not given), the Potency entry in assay [1], in [2], in [4], in assay [5], in assay [6] and in [8] was “inactive” each time. Moreover, the call in assay [3] was inactive.

Turning to `CC(C(=O)c1ccccc1)N(C)C` (stereo not given), the Potency entry in [1], in [2] and in assay [5] was “inactive” in each case. Further, the compound was called inactive in assay [3].

`O=c1[nH]c2ccccc2n1C1CCNCC1`: the Potency entry in assay [1], in assay [2], in assay [5], in assay [6] and in [8] was “inactive” each time. Besides, the call in assay [3] was inactive.

As for `c1ccc(N2CCNCC2)cc1`, the Potency result in assay [1], in assay [4], in [5], in assay [6] and in [8] was “inactive” throughout. Besides, the compound was classed as inactive in assay [3].

With `CC[N+]1(CC)CCC(OC(=O)C(O)(c2ccccc2)c2ccccc2)C1` (stereo not given), the Potency result in assay [1], in assay [5], in [6] and in [8] was “inactive” in each case. In addition, in assay [3], the outcome was inactive. The Potency in [4] was 12.9 µM (active).

Consider `c1ccc(CN2CCNCC2)cc1`, for which the Potency entry in assay [1], in assay [5], in assay [6] and in assay [8] was “inactive” in each case. The call in [3] was inactive. Also, in [4], the Potency was 30.6 µM (active).

With `COc1cc(CC(C)N)cc(OC)c1OC` (stereo not given), the Potency result in assay [1] and in assay [5] was “inactive” in each case. The result in assay [3] was inactive. Also, the Potency in [4] was 30.6 µM (active).

With `COC(=O)[C@@H](N)CCCN/C(N)=N/[N+](=O)[O-]`, the Potency entry in assay [1], in assay [4], in assay [6] and in assay [8] was “inactive” throughout. Besides, in assay [3], the result was inactive.

Consider `CC(=O)NC1CCSC1=O` (stereo not given), for which the Potency result in assay [1], in [4], in assay [6] and in assay [8] was “inactive” each time. Further, in assay [3], the call was inactive.

In the case of `Clc1cccc(SC2CCNCC2)n1`, the Potency entry in [1], in assay [6] and in [8] was “inactive” throughout. For the same compound, in [3], the result was inactive.
